Source: the supplement of paper PMC11219838
Unmarked numbers belong to inactive results.

Key:
Conditions in all cases: 60 µM; 5 days; temperature: 20 °C
Meloidogyne hapla J2 = assay: proportion of mobile M. hapla J2 relative to DMSO control (fraction of DMSO control); higher = more viable, less nematicidal, active = 0.7 or less
In short: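 Sealed 96-well plates, each well holding around 25 M. hapla J2 in distilled water with compound pinned to 60 µM final (0.6% v/v DMSO), were shaken at 200 rpm for 5 days at 20 °C. Then 2 µL of 1 M NaOH was added to each well. Microscope-scored mobility was normalised to the mean of DMSO-only wells from the same plate. Eight such wells were on each plate, and the two biological replicates were averaged.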

[1] = test system: Caenorhabditis elegans dauer (daf-2(e1370)); assay: proportion of mobile C. elegans dauer larvae relative to DMSO control (fraction of DMSO control); higher = more viable, less nematicidal, active = 0.63 or less; extreme values may be limits of the assay
In short: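 Synchronized C. elegans daf-2(e1370) larvae were held at 25 °C for 48 h on MYOB plates with E. coli OP50 to form dauers, and about 20 dauers were added per 96-well well in liquid NGM. Compound was pinned to 60 µM final (0.6% v/v DMSO), and sealed plates were shaken at 200 rpm for 5 days at 20 °C. The proportion of mobile worms was scored under a dissection microscope relative to DMSO controls and averaged over two biological replicates.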

Ditylenchus dipsaci = assay: proportion of mobile D. dipsaci (mixed stage) relative to DMSO control (fraction of DMSO control); higher = more viable, less nematicidal, active = 0.86 or less; extreme values may be limits of the assay
In short: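 Mobility, expressed relative to DMSO controls, is the mean of two biological replicates. The test organisms were D. dipsaci grown on pea plants in Gamborg B-5 agar and extracted into water by filter funnel, with about 20 added per well of a 96-well plate in distilled water. Compound was pinned to 60 µM final (0.6% v/v DMSO), plates were sealed and shaken at 200 rpm for 5 days at 20 °C, and mobile worms were scored under a microscope once 2 µL 1 M NaOH had been added.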

Compound | proportion of mobile M. hapla J2 (Meloidogyne hapla J2) | proportion of mobile C. elegans dauer larvae [1] | proportion of mobile D. dipsaci (Ditylenchus dipsaci)
Cc1ccccc1OCc1nc(-c2ccc3c(c2)OCO3)no1 | 0.878 | 1 | 1
Clc1ccc(SCc2nc(-c3ccccc3)no2)cc1 | 0.783 | 0.59 (active) | 1
Cc1ccc(C)c(OCc2nc(-c3ccccc3Cl)no2)c1 | 0.854 | 1 | 1
CCn1c(SCc2ccc(OC)cc2)nnc1-c1ccco1 | 0.611 (active) | 1 | 1
COc1ccc(-c2noc(COc3ccc(C)cc3C)n2)cc1 | 0.93 | 1 | 1
Cc1cccc(NC(=O)CSc2nnc(-c3ccncc3)o2)c1C | 1.02 | 1 | 1
O=C(Nc1ccc(-c2noc(COc3ccccc3)n2)cc1)c1ccc(F)cc1 | 1.03 | 1 | 1
O=C(CSc1nnc(-c2ccc(Br)cc2)o1)OCc1ccccc1 | 1.02 | 1 | 1
Clc1ccccc1-c1noc(-c2ccccc2Cl)n1 | 1.02 | 1 | 1
Clc1ccc(-c2noc(-c3ccncc3)n2)cc1 | 0.784 | 1 | 1
COc1ccc(C)cc1NC(=O)CSc1nnc(-c2ccc(Br)cc2)o1 | 0.938 | 1 | 1
Fc1cccc(-c2nc(-c3ccccc3)no2)c1 | 0.867 | 1 | 1
Cc1ccc(OCc2nc(-c3ccc(Br)o3)no2)cc1C | 1 | 1 | 1
Cc1cc(C)c(C)c(OCc2nc(-c3ccccc3)no2)c1 | 0.95 | 1 | 1
CCOc1nc(-c2ccc(C)cc2)ccc1-c1noc(CC)n1 | 0.667 (active) | 1 | 1
Cc1ccc(-c2nnc(SCC(=O)Nc3ccc(F)cc3)o2)cc1 | 1.04 | 1 | 1
COc1ccccc1-c1nnc(SCc2ccc(C#N)cc2)o1 | 0.897 | 1 | 1

Compound | proportion of mobile M. hapla J2 (Meloidogyne hapla J2) | proportion of mobile C. elegans dauer larvae [1] | proportion of mobile D. dipsaci (Ditylenchus dipsaci)
COc1ccc(Cl)cc1NC(=O)CSc1nnc(-c2ccncc2)o1 | 0.98 | 1 | 1
O=C(CSc1nnc(-c2ccccc2Cl)o1)NCc1ccccc1 | 1.04 | 1 | 1
Fc1ccc(-c2nc(-c3ccc4c(c3)OCO4)no2)cc1 | 1.02 | 1 | 1
Cc1cc(C)c(OCc2nc(-c3ccncc3)no2)c(C)c1 | 0.938 | 1 | 1
Cc1cc(C)c(C)c(OCc2nc(-c3cccnc3)no2)c1 | 0.58 (active) | 1 | 1
Cc1ccc(-c2noc(COc3ccc(Cl)cc3C)n2)cc1 | 0.996 | 1 | 1
COc1ccc(-c2noc(-c3ccccc3C(=O)Nc3ccc(NC(C)=O)cc3)n2)cc1 | 0.923 | 1 | 1
COc1ccc(CCC(=O)Nc2ccc(-c3noc(-c4ccccc4C)n3)cc2)cc1 | 0.791 | 1 | 1
c1ccc(COc2cccc(-c3nc(-c4ccncc4)no3)c2)cc1 | 0.915 | 1 | 1
CCOc1ccccc1-c1nc(-c2ccc(NC(=O)Cc3ccccc3OC)cc2)no1 | 1.04 | 1 | 1
Cc1ccc(OCc2nc(-c3ccccn3)no2)cc1C | 1.01 | 1 | 1
FC(F)(F)c1ccc(-c2noc(-c3ccccc3Cl)n2)cc1 | 1.04 | 1 | 1
O=C(CSc1nnc(-c2cccc(Cl)c2)o1)N1CCCCC1 | 1 | 1 | 1
Brc1ccccc1-c1nc(-c2ccccn2)no1 | 0.678 (active) | 0.738 | 1
Cc1ccc(-c2nnc(SCC(=O)Nc3nccs3)o2)cc1 | 1.04 | 1 | 1
COc1ccc(-c2noc(COc3ccc4c(c3)CCCC4)n2)cc1 | 0.959 | 1 | 1
CC(C)(Oc1ccc(Cl)cc1)c1nc(-c2ccncc2)no1 | 0.91 | 1 | 1
